# Bioassay records (PubChem BioAssay)
# In the library only some 1.6% were active in any assay of this set; here they are far more common.
# HTR5A ag ctr: counter-screen for OPRM1-OPRD1 agonists: human HTR5A agonism | activation, % at 9.3 µM | P47898 | AID 504692 | HTR5A agonist assay, luminescence, cell-based | hit rate 0.61% among 340,000; in the data active means activation mostly above about 9.5%, no sharp cut-off; inactive means mostly below about 7.6%;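 further: 0% = cells with vehicle only and 100% = reference agonist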
# OPRM1-OPRD1 ag: agonists of human mu-delta opioid receptor heterodimerization; P35372+P41143; cells, OPRM1-OPRD1 heterodimerization, luminescence; activation, % at 9.3 µM; hit rate 0.3% among 340,000; AID 504326;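 further: 0% = vehicle-treated cells and 100% = reference agonist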
# Target sequence (P35372 whole entry, looked up): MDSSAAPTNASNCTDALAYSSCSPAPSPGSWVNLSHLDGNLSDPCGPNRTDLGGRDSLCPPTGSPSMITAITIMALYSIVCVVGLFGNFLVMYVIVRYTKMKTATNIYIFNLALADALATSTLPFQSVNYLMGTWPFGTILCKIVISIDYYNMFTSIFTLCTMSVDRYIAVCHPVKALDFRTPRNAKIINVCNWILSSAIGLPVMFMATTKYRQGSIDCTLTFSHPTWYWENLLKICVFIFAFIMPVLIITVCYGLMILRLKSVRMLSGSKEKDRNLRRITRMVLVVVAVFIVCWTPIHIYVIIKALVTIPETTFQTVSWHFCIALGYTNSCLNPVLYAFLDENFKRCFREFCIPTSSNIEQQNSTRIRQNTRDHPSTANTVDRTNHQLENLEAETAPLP
# Target sequence (P41143 whole entry, looked up): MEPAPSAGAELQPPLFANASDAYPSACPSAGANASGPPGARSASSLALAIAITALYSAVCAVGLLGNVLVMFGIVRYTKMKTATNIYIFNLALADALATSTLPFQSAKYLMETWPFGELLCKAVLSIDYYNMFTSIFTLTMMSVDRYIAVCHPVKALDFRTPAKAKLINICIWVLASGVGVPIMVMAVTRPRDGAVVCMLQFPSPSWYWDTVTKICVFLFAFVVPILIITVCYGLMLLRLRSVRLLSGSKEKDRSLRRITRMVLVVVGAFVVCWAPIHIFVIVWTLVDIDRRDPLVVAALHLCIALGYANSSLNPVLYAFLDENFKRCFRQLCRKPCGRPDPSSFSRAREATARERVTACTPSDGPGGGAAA
# OPRM1-OPRD1 inv: inverse agonist of human OPRM1-OPRD1 heterodimerization; hit rate 0.21% among 340,000; AID 504357; inhibition, % at 9.3 µM; P35372+P41143; cell-based MOR-DOR heterodimer luminescence, inverse agonism; in the data active means inhibition above about 22%, passing the limit was not always enough;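 further: 0% = cells with DMSO and 100% = wells without cells with DMSO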
# HTR5A inv ctr: HTR5A inverse agonism, opioid heterodimer counter-screen; hit rate 0.083% among 340,000; inhibition, % at 9.3 µM; HTR5A cell line, luminescence; in the data active means inhibition mostly above about 23%, no sharp cut-off; inactive means mostly below about 18%;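 further: 0% = cells with DMSO and 100% = no-cell wells with DMSO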
# m5-HT2A agonist: agonists of mouse serotonin 5-HT2A receptor (HTR2A); P35363; CHO-K1 mHTR2A beta-arrestin complementation, luminescence; percent of 30 µM serotonin response; activation, % at 7.6 µM; hit rate 0.66% among 360,000; AID 624169;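 active means activation above a run cutoff, the mean activation of all tested compounds plus 3 SD, cut at about 14% in these data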;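 further: 0% = plate median of compound wells and 100% = 30 µM serotonin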
# MOR-DOR ag conf: OPRM1-OPRD1 heterodimer agonism, confirmation; shares compounds with OPRM1-OPRD1 ag; cells, MOR-DOR heterodimerization, luminescence complementation; activation, % at 9.3 µM; hit rate 45% among 830; AID 504904;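 further: 0% = vehicle-treated cells and 100% = reference agonist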
# HTR5A ag counter: activates human HTR5A in OPRM1-OPRD1 agonist counter-screen; shares compounds with OPRM1-OPRD1 ag; HTR5A agonist counterscreen, cell luminescence; activation, % at 9.3 µM; hit rate 8% among 830; AID 504905; in the data active means activation above about 17%;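 further: 0% = vehicle-treated cells and 100% = reference agonist response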
# * = called active by the depositor; i = inactive; · = no result shown. Unless noted, no stated cut-off is given here; in the data, active means activation above about 18%; inactive means the rest.
SMILES,HTR5A ag ctr,OPRM1-OPRD1 ag,OPRM1-OPRD1 inv,HTR5A inv ctr,m5-HT2A agonist,MOR-DOR ag conf,HTR5A ag counter
COc1ccc(C(CNC(=O)c2ccc3c(c2)CCC3)N(C)C)cc1 (stereo not given),2,400*,i,-7,-5,512*,-2
COC12CCC3(CC1C(C)(O)C(C)(C)C)[C@H]1Cc4ccc(O)c5c4[C@@]3(CCN1CC1CC1)C2O5 (stereo not given in full),4,·,·,-10,6,·,53*
CN1CC[C@]23c4c5ccc(O)c4OC2C(O)C=CC3[C@H]1C5 (stereo not given in full),7,·,·,-15,4,·,-2
Cc1cccc(CCNCc2cc3cc(C)cc(C)c3[nH]c2=O)c1,4,-3,14,-13,4,·,·
CCOC(=O)C1(c2ccccc2)CCN(CCC(=O)Nc2ccccc2OC)CC1,7,92*,-439,-24,-8,15,4
CCOC(=O)[C@]12Cc3cc(OC)ccc3[C@H]1N(C(C)C)C(=O)c1cc(OC)ccc12,·,·,·,·,0,·,·
O=C(CCc1ccccc1)N1Cc2cc(N3CCCCC3)ccc2-n2nncc2C1,·,·,·,·,2,·,·
CN1CCc2c([nH]c3ccccc23)C1,2,-4,20,0,-4,·,·
COc1cc(O)c2c(c1)/C=C/C[C@H](O)[C@H](O)C(=O)CCC[C@H](C)OC2=O,·,·,·,·,2,·,·
CCOC(=O)[C@]12Cc3cc4ccccc4cc3[C@H]1N(Cc1ccccc1)C(=O)c1ccccc12,·,·,·,·,-4,·,·
CN(C)C(CNC(=O)Cc1c(Cl)cccc1Cl)c1ccccc1 (stereo not given),1,145*,i,-3,-2,1,4
CCOC(=O)C1(c2ccccc2)CCN(CC(=O)c2ccc(NC(C)=O)cc2)CC1,-2,-2,8,6,-3,·,·
CN(C)C1(CNC(=O)c2ccc(Cl)c(S(=O)(=O)NCc3ccco3)c2)CCCCC1,-2,71*,-395,17,-8,80*,1
S=C(NCCc1ccccc1)N1Cc2ccccc2-n2nncc2C1,·,·,·,·,-6,·,·
CC1=NCCc2c1[nH]c1ccccc21,5,19*,-108,-40,4,6,12
c1ccc(CN2Cc3ccccc3-n3nncc3C2)cc1,·,·,·,·,-2,·,·
CC[C@H](OC(C)=O)C(C[C@H](C)N(C)C)(c1ccccc1)c1ccccc1,-2,221*,i,4,-3,2,52*
Cc1ccsc1CNCCc1ccc(F)cc1,-3,-2,8,11,7,·,·
CCC(=O)OC(Cc1ccccc1)(c1ccccc1)[C@H](C)CN(C)C (stereo not given in full),9,81*,-326,-22,-6,80*,-5
CCOC(=O)[C@]12Cc3c(cc(OC)c(OC)c3OC)[C@H]1N(CCC(=O)OC)C(=O)c1ccccc12,·,·,·,·,-2,·,·
CCOC(=O)C1(c2ccccc2)CCN(CCC(=O)Nc2ccc(F)cc2)CC1,1,131*,-492,-13,-16,153*,0
CCOC(=O)C1(c2ccccc2)CCN(CC(=O)Nc2cccc3ccccc23)CC1,1,24*,-165,-17,-6,11,1
COc1ccc(-n2nnnc2C(c2cccs2)N2CCC(n3c(=O)[nH]c4ccccc43)CC2)cc1 (stereo not given),·,·,·,·,2,·,·
C=C1C(=O)OC2CC3(C)OC3C3OC3C3=CC(OC3=O)C12 (stereo not given),·,·,·,·,-4,·,·
CCOC(=O)C1(CCOc2ccccc2)CCN(Cc2ccc(C)s2)CC1,-1,33*,-171,4,-4,39*,3
COC12CCC3(CC1C(C)(O)C(C)(C)C)[C@H]1Cc4ccc(OC5OC(C(=O)O)[C@@H](O)C(O)[C@H]5O)c5c4[C@@]3(CCN1CC1CC1)C2O5 (stereo not given in full),6,18*,-73,-14,-3,84*,3
CCOC(=O)C1(CCc2ccccc2)CCN(Cc2ccc3c(c2)OCCO3)CC1,6,25*,-121,-13,-9,1,4
